From the supplement of paper PMC6555819

Tested on: VDR:RXRa (NR concentration 270 nM, RXRa partner concentration 90 nM)
Assay: PBM binding z-score (relative to random genomic background probes); higher = stronger binding; sequences stand for … in GC…GCGATTGACAGCGTAGAATGAAGG
Description: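 Protein-binding microarray (Agilent 4x180K custom design, double-stranded 60-nt probes: 5' GC cap, 34-nt variable region, 24-nt constant primer region; full probe sequence given). Purified or IVT nuclear receptor:RXRα heterodimers (3:1 NR:RXRα, mostly 270:90 nM) or homodimers were incubated for 1 h in PBS with 2% milk and no ligand, then detected with Alexa488 antibodies. Fluorescence from o1-orientation probes (~5 replicates averaged) was converted to z-scores against 500 random hg19 background probes. Variable regions are seed direct-repeat (DR0–DR5) sites, all their single-nucleotide variants and half-site ablations.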

| Sequence | PBM binding z-score |
| --- | --- |
| TCTTGTAGATCAAGCAGATTAAGAAAGCCTGAGT | 0.437 |
| TTACCAAGGTGTGCTGAGGTCGTTGATCCAACTC | 2.39 |
| ATCGAAAGGTTGAAGGTGAGTATACCCACCCGAA | 0.806 |
| ACTAGCAGGCCAAGGATCACTCAAGATTAGTCCG | -0.428 |
| AGTCAAATTTCAGGACGAGGTAACGTAAAGCACG | -0.0744 |
| ATATGTAGGTTAGCTGGGGTCTTTCAGACTAGGC | 1.28 |
| TCATATAGGTAAATGCTAGGTGAAAGACCGATCT | 0.73 |
| CCTTACGGGTCAAGAGGTTATAGCACGACGAGCG | 4.09 |
| ATACGTAGGTTAAGGGTCATTCAGGTTGGTTCGC | 5.82 |
| TTACCAAGGTGAAGGGCGTTGATCCCTCTGTAGA | 0.253 |
| CCTGCTCGGTCATGGTCAGCTAATCTACAGTATG | -0.315 |
| GCTGCTAAGTCAGGTTGGTCAGCTAACGGGTACG | -0.547 |
| CATACAGGATCAGCTAGGCCAGAGTAGGGACGGC | -0.514 |
| CGAACTAGGTCATTGAGAGGACAGTGAATAGTAA | 2.92 |
| AATACAGGGTCACTAGCCCAGAGTAGGTACGAAT | 4 |
| TCATATGGGTAAACAGGTGAAAGTCCGTAAGTTA | 0.583 |
| TCTGCTAAGTCAGTTGGTCAGCTAACGAGCTGCC | -0.514 |
| TGAATGAGGTTAGAAGATCAGGGAACGTTGCAAA | 0.0983 |
| CCTAGTTGGTCAAGGTGACACACGCTATAGGTAC | 0.694 |
| CTTCCAAGGTCAAAGGTCAGTGAAGAGATGACGG | 6.57 |

| Sequence | PBM binding z-score |
| --- | --- |
| AGTCAAAGTTCATTAGGTAACGTAAGATTCAGCT | 4.72 |
| CATACAGGGTCAGCTTGGCCAGAGTAGGGACGGC | 2.81 |
| AGTCAAAGTTCACTAGGTAAAGTAAGATTCAGCT | 3.34 |
| CTACCAAGGTGAACAAGGTCGTTGACTACTATTC | 6.23 |
| TAGCCTAGGTCATTCAGGGGCCCGTATAGAAAGC | 2.51 |
| ATCGAAAGGTCGTGAGGTGAATATACAGAAAGGC | 3.88 |
| TCGAGTAGGTTAGTCGAGGCATTCAGCCAACATA | -0.258 |
| TCTGCTAGGTCAGTTGGTCAACTAACGAGCTGCC | 0.33 |
| CGTCCAAGGTCAAAGGTAAGTGAAGAGATGACGG | 4.55 |
| ATATGTAGTTTAAGGGTCATTCAGGTTGGTTCGC | 5.34 |
| ATCTCTAGGTAAAGATAGTTCATTGAATGCAAAT | 2.07 |
| CGTCCAAGGTAATAGGAGGTCAGTGAAGACAGAT | 2.56 |
| ATCGAAAGGTCGTGAGGTGATTATACAGAAAGGC | 3.61 |
| CTACCAAGGTGAACAAGGTCGTTGTTTACTATTC | 6.2 |
| TCATATAGGTGATACAGGTGAAAGTCGGCATCTA | 1.19 |
| TCATATAGGAAAAAGGTGAAAGTCGGTGTGGTAA | 1.21 |
| TCATATAGGTAAATGGTGAAAGTCGGTGTGGTAA | 0.561 |
| TCTTGTAGATCAATAGAGGTTTAGAAAGTGCGCT | 0.618 |
| ACTAGTTGGTCAGCTCAGGTCACACACAATTCGG | 2.23 |
| CCTGATAGGTCATGGTCAGCTAATCTACAGTATG | 2.95 |
